Laboratory results taken from the supplement of paper PMC12350171.
Structures can show the parent of a compound that is named as a salt.

system: S. enterica typhimurium tolC KO; experiment: growth AUC normalised to DMSO control (median) (fraction of control); higher = less growth inhibition, active = hit call of the paper; conditions: 20 µM
In short: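 Anaerobic growth was tracked hourly at OD578 for 24 h in 96-well plates of mGAM seeded at OD578 0.01 with each approved-drug library compound at 20 μM and 1% DMSO. Strains had first been passaged twice overnight without oxygen. Three biological replicates were run. The reported median is the area under the curve, calculated by the trapezoidal rule on curves truncated at entry into stationary phase and normalised to vehicle wells on the same plate.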
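Further: active when median AUC fell below 0.1.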

Row | Structure (SMILES) | growth AUC normalised to DMSO control
1 | Nc1nc(N)nc(-c2cc(Cl)ccc2Cl)n1 [Irsogladine maleate] | 1 (inactive)
2 | CC(C)(C)NCC(O)c1ccc(O)c(CO)c1 (stereo not drawn) [Salbutamol] | 0.997 (inactive)
3 | C[C@H](CCC(=O)O)[C@H]1CC[C@H]2[C@@H]3[C@@H](O)C[C@@H]4C[C@H](O)CC[C@]4(C)[C@H]3CC[C@]12C [Urosiol] | 1.01 (inactive)
4 | OCCN1C[C@H](O)[C@@H](O)[C@H](O)[C@H]1CO [Miglitol] | 0.988 (inactive)
5 | CCCC(CCC)C(=O)O [Valproic acid] | 1.01 (inactive)
6 | CCOC(=O)c1ccc(N)cc1 [Benzocaine] | 1.01 (inactive)
7 | CCSc1ccc2c(c1)N(CCCN1CCN(C)CC1)c1ccccc1S2 [Thiethylperazine maleate] | 0.91 (inactive)
8 | COC(=O)Nc1nc2cc(C(=O)c3ccc(F)cc3)ccc2[nH]1 [Flubendazol] | 1 (inactive)
9 | O=C(Cn1ccnc1[N+](=O)[O-])NCCO [Etanidazole] | 1.02 (inactive)
10 | Cc1cccc(N(C)C(=S)Oc2ccc3ccccc3c2)c1 [Tolnaftate] | 0.981 (inactive)
11 | CCC(C)n1ncn(-c2ccc(N3CCN(c4ccc(OCC5COC(Cn6cncn6)(c6ccc(Cl)cc6Cl)O5)cc4)CC3)cc2)c1=O (stereo not drawn) [Itraconazole] | 1 (inactive)
12 | C[C@]12C[C@H](O)[C@H]3[C@@H](CCC4=CC(=O)CC[C@@]43C)[C@@H]1CC[C@@H]2C(=O)CO [Corticosterone] | 1 (inactive)
13 | Nc1c(Br)cc(Br)cc1CN[C@H]1CC[C@H](O)CC1 [Ambroxol hydrochloride] | 0.991 (inactive)
14 | O=C(O)c1cn(C2CC2)c2cc(N3CCNCC3)c(F)cc2c1=O [Ciprofloxacin hydrochloride monohydrate] | 0.00798 (active)
15 | OCCOCCN1CCN(C(c2ccccc2)c2ccc(Cl)cc2)CC1 (stereo not drawn) [Hydroxyzine dihydrochloride] | 0.978 (inactive)
16 | CN1CCC(OC(c2ccccc2)c2ccccc2)CC1 [Diphenylpyraline hydrochloride] | 0.983 (inactive)
17 | NCc1ccc(S(N)(=O)=O)cc1 [Mafenide hydrochloride] | 1 (inactive)
18 | O=C(O)CCc1nc(-c2ccccc2)c(-c2ccccc2)o1 [Oxaprozin] | 1 (inactive)
19 | CCN(CC)CCNC(=O)c1cc(Br)c(N)cc1OC [Bromopride] | 1.01 (inactive)
20 | CN(C/C=C/c1ccccc1)Cc1cccc2ccccc12 [Naftifine hydrochloride] | 0.932 (inactive)
21 | Nc1nc(=O)n([C@@H]2CS[C@H](CO)O2)cc1F [(-) Emtricitabine] | 0.993 (inactive)
22 | CC(C(=O)O)c1ccc(C(=O)c2cccs2)cc1 (stereo not drawn) [Suprofen] | 0.995 (inactive)
23 | OCCN1CCN(CCCN2c3ccccc3C=Cc3ccccc32)CC1 [Opipramol dihydrochloride] | 0.968 (inactive)
24 | c1ccc(CC2=NCCN2)cc1 [Tolazoline hydrochloride] | 1.01 (inactive)
25 | CC=C(C)C(=O)OC1C(OC(C)=O)C2(CO)C(O)CC3(C)C(=CCC4C5(C)CCC(OC6OC(C(=O)O)C(OC7OC(CO)C(O)C(O)C7O)C(O)C6OC6OC(CO)C(O)C(O)C6O)C(C)(CO)C5CCC43C)C2CC1(C)C (stereo not drawn) [Beta-Escin] | 1 (inactive)
26 | N=C(N)N/N=C/c1c(Cl)cccc1Cl [Guanabenz acetate] | 0.967 (inactive)
27 | CCN1CCC[C@H]1CNC(=O)c1c(OC)ccc(Br)c1OC [Remoxipride hydrochloride] | 1.01 (inactive)
28 | C/C=C(/C(=C/C)c1ccc(O)cc1)c1ccc(O)cc1 [Dienestrol] | 0.857 (inactive)
